D2 ag-1 – HTS Assay for Allosteric Agonists of the Human D2 Dopamine Receptor: Primary Screen for Agonists. 340,000 tested, 0.53% active. activation, % at 2 µM. HEK293 T-REx D2 cells, calcium flux agonist mode. D(2) dopamine receptor (Homo sapiens), P14416;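 active = activation over 3 SD above normal in the single-dose calcium agonist read, cut at about 30% in these data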
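In this primary screen, compounds producing a positive calcium signal within 180 s of addition to tetracycline-induced, force-coupled HEK293 Trex D2 cells are flagged; cells are dye-loaded with a no-wash calcium kit beforehand.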
D2 antagonist – HTS Assay for Allosteric Antagonists of the Human D2 Dopamine Receptor: Primary Screen for Antagonists | HEK293 TREx D2 cells, calcium flux, dopamine EC80 | inhibition, % at 10 µM | 340,000 tested, 2% active | AID 485344, 2010; in the data active = inhibition above about 30%; inactive = below that, where a call was filed
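Cells plated overnight at 30 C with tetracycline; no-wash calcium dye, 30–90 min RT; 10 s baseline; compound pinned; 180 s read; EC80 dopamine added; another 180 s read.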
D2 PAM-1 – HTS Assay for Positive Allosteric Modulators of the Human D2 Dopamine Receptor: Primary Screen for Potentiators; potentiation, % at 10 µM; HEK293 T-REx D2, calcium flux, EC20 dopamine potentiation; 340,000 tested, 0.34% active; D(2) dopamine receptor (Homo sapiens), P14416; AID 485347, 2010;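 active = potentiation over 3 SD above the plate norm, cut at about 30% in these data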
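Tetracycline-induced Hek293 Trex D2 cells, force-coupled to calcium, loaded with no-wash calcium dye. Compound added with 180 s kinetic read for agonism, then EC20 dopamine and a further 180 s read for potentiation.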
D2 ag-2 – Beta-Arrestin HTS for Positive Allosteric Modulators of the Human D2 Dopamine Receptor: Agonists. D(2) dopamine receptor (Homo sapiens), P14416. DiscoveRx PathHunter D2 beta-arrestin, luminescence, 90 min; 100% = 57 uM dopamine signal. activation, % (no concentration beside the values). 360,000 tested, 0.084% active; in the data active = activation above about 40%; inconclusive = between about 15% and that limit
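DiscoveRx PathHunter D2 beta-arrestin cells (2,100/well) attached overnight, then compound-stimulated 90 min at 37 C in HBSS/10 mM HEPES/0.1% Tween-20 buffer; beta-galactosidase complementation read by luminescence after 1 h at ambient temperature. Dopamine 57 uM final (EC100) as control.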
D2 PAM-2 – Beta-Arrestin HTS for Positive Allosteric Modulators of the Human D2 Dopamine Receptor: Potentiators; D(2) dopamine receptor (Homo sapiens), P14416; 360,000 tested, 0.23% active; AID 624464, 2012; potentiation, % (test concentration not listed); DiscoveRx D2 beta-arrestin cells, luminescence, 90 min; 100% = 57 uM dopamine signal; in the data active = potentiation above about 50%; inconclusive = mostly about 30% to 49%
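D2 cells co-treated with compound plus 50 nM dopamine (EC20) for 90 min at 37 deg C to detect potentiation. Beta-arrestin recruitment was read as enzyme-fragment luminescence after 1 h at ambient temperature. Full response was set by 57 uM dopamine.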
D3 arrestin ag – qHTS of D3 Dopamine Receptor Agonist: D3 Dopamine Receptor B-arrestin Agonist Confirmatory Assay | shares compounds with D2 ag-1 | DiscoveRx D3 beta-arrestin cells, luminescence, 90 min | Potency, µM (series often up to 76.9 µM), usual class: activators | 2,300 tested, 4% active | AID 720506, 2013; note: nearly all actives have a fitted effect of over 70% in size
Target sequence (P35462 whole entry, looked up): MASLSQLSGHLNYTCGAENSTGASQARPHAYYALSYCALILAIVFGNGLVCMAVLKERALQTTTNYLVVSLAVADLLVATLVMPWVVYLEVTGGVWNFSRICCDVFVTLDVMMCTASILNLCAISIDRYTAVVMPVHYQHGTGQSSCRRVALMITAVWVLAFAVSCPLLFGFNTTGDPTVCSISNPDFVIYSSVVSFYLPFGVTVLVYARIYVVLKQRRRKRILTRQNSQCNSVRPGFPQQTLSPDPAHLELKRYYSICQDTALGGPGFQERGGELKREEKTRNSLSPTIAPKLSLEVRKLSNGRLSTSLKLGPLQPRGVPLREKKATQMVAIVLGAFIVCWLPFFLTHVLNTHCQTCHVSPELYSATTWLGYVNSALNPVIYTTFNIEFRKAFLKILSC
D2 ag-3 – qHTS of D3 Dopamine Receptor Agonist: D2 Dopamine Receptor B-arrestin Agonist Counterscreen | shares compounds with D2 ag-1 | DiscoveRx PathHunter D2 beta-arrestin, luminescence, 90 min; response scale: percent relative to full dopamine signal | Potency, µM (top dose mostly 76.9 µM), hits mostly activators | 2,300 tested, 5.9% active | AID 720507, 2013; note: nearly all actives have a fitted effect of over 70% in size
A number is an active result; ! = not confirmed by another sample. The list is not random: actives were taken first. Their share in the collection is about 2.4%. Unless noted, calls come from the whole dose curve; as a rule, active = well fitted activation curve with a large enough effect; inconclusive = small, poorly fitted or top-dose-only effect; inactive = flat fitted curve, though single readings scatter.

How did CCCCCCc1cc2cc(S(=O)(=O)c3ccc(F)c(Cl)c3)c(=O)oc2cc1O do in these assays?
D2 ag-1: 34; D2 antagonist: inactive; D2 PAM-1: inactive; D2 ag-2: inactive; D2 PAM-2: inactive; D3 arrestin ag: 28µM; D2 ag-3: inconclusive

How did Cc1ccc(SCC(=O)OCC(=O)NCc2cccs2)cc1C do in these assays?
D2 ag-1: inactive; D2 antagonist: inactive; D2 PAM-1: inactive; D2 ag-2: inactive; D2 PAM-2: inactive

How did Cc1cccc(Cn2ncc(Cl)c(Cl)c2=O)c1 do in these assays?
D2 ag-1: inactive; D2 antagonist: inactive; D2 PAM-1: inactive; D2 ag-2: inactive; D2 PAM-2: inactive

Results for CCCCN=C(C)C1=C(O)CSC1=O ?
D2 ag-1: inactive; D2 antagonist: inactive; D2 PAM-1: inactive; D2 ag-2: inactive; D2 PAM-2: inactive

What do the screens show for `CCC(=O)N1CCc2cc(S(=O)(=O)N3CCCC3)ccc21`?
D2 ag-1: inactive; D2 antagonist: inactive; D2 PAM-1: inactive; D2 ag-2: inactive; D2 PAM-2: inactive

Results for Cc1ccc(O)c(NC(=S)NC(=O)Cc2ccc(Cl)cc2)c1 ?
D2 ag-2: inactive; D2 PAM-2: inactive; D3 arrestin ag: inactive; D2 ag-3: inactive

How did NC(=O)c1ccc(NC(=O)CN2CCN(C(=O)c3ccco3)CC2)cc1 do in these assays?
D2 ag-2: inactive; D2 PAM-2: inactive; D3 arrestin ag: inconclusive; D2 ag-3: inconclusive

How did CCOC(=O)c1c(NC(=O)COc2cccc(C(F)(F)F)c2)sc2c1CCCCC2 do in these assays?
D2 ag-1: inactive; D2 PAM-1: inactive

What do the screens show for `Cc1ccc(CCNC(=O)C2CCN(S(=O)(=O)c3ccc4c(ccn4C)c3)CC2)cc1`?
D2 ag-1: inactive; D2 PAM-1: inactive

Results for COc1ccccc1CCNC(C)CCc1ccc(O)cc1 (centres undefined) ?
D2 ag-1: 41; D2 antagonist: inactive; D2 PAM-1: inactive; D2 ag-2: inactive; D2 PAM-2: inactive; D3 arrestin ag: inconclusive; D2 ag-3: inactive

What do the screens show for `CC(C)c1ccc(NC(=O)C2CC3CCC2C3)cc1` (centres undefined)?
D2 ag-1: inactive; D2 antagonist: inactive; D2 PAM-1: inactive; D2 ag-2: inactive; D2 PAM-2: inactive

How did Cc1ccc(-n2nc(C)c3c(C(=O)NCc4ccccc4)cc(C4CC4)nc32)cc1 do in these assays?
D2 ag-1: inactive; D2 PAM-1: inactive

How did CN(C(=O)c1cccc(NC(=O)Cc2ccc(NC(=O)C3CCN(C(=O)c4ccccc4)CC3)cc2)c1)C1CCC1 do in these assays?
D2 ag-2: inactive; D2 PAM-2: inactive

How did COc1cc(Cl)c(C)cc1NC(=O)CC(c1ccc(F)cc1)N1Cc2ccccc2C1=O (centres undefined) do in these assays?
D2 ag-1: inactive; D2 PAM-1: inactive

How did COc1ccc(NC(=O)c2ccc(CN3CCN(c4ccccc4)CC3)cc2)cc1 do in these assays?
D2 ag-1: 86; D2 antagonist: 82; D2 PAM-1: inactive; D2 ag-2: inconclusive; D2 PAM-2: inactive; D3 arrestin ag: inactive; D2 ag-3: 14µM

What do the screens show for `COc1ccc(C2=CC(=O)C[C@H](c3ccc(OC)c(OC)c3)C2)cc1`?
D2 ag-1: inactive; D2 antagonist: inactive; D2 PAM-1: inactive; D2 ag-2: inactive; D2 PAM-2: inactive; D3 arrestin ag: inactive; D2 ag-3: inactive

What do the screens show for `COc1ccccc1OCC(=O)NNC(=O)c1cccs1`?
D2 ag-1: inactive; D2 antagonist: inactive; D2 PAM-1: inactive; D2 ag-2: inactive; D2 PAM-2: inactive

Results for Cc1ccc2c(C)c(C(=O)N3CCN(Cc4ccc5c(c4)OCO5)CC3)oc2c1C ?
D2 ag-1: inactive; D2 antagonist: inactive; D2 PAM-1: inactive; D2 ag-2: inactive; D2 PAM-2: inactive

How did COc1ccc(C(CNC(=O)CCNS(=O)(=O)c2ccc(Br)cc2)N2CCCC2)cc1 (centres undefined) do in these assays?
D2 ag-1: inactive; D2 antagonist: inactive; D2 PAM-1: inactive; D2 ag-2: inactive; D2 PAM-2: inactive

Results for CC(CCC(=O)O)C1CCC2C3CCC4C[C@H](O)CCC4(C)C3CC(=O)C12C (some centres undefined) ?
D2 ag-1: 52; D2 antagonist: inactive; D2 PAM-1: inactive; D2 ag-2: inactive; D2 PAM-2: inactive; D3 arrestin ag: inactive; D2 ag-3: inactive

Results for O=C(Nc1cccc(-c2cscn2)c1)C1CCN(Cc2ccc(CO)o2)CC1 ?
D2 ag-1: inactive; D2 antagonist: inactive; D2 PAM-1: inactive; D2 ag-2: inactive; D2 PAM-2: inactive

What do the screens show for `O=C(c1ccco1)N1CCN(Cc2ccccc2F)CC1`?
D2 ag-1: 78; D2 antagonist: 80; D2 PAM-1: inactive; D2 ag-2: 75; D2 PAM-2: inactive; D3 arrestin ag: inconclusive; D2 ag-3: inconclusive

Results for Oc1ccc(C2CNCc3sccc32)cc1O (centres undefined) ?
D2 ag-1: 84; D2 antagonist: 96; D2 PAM-1: inactive; D2 ag-2: 63; D2 PAM-2: 71; D3 arrestin ag: 3.5µM; D2 ag-3: 2.8µM

What do the screens show for `O=C(CCc1nnc2n(Cc3ccc(F)cc3)c(=O)c3ccccc3n12)N1CCN(c2ccccn2)CC1`?
D2 ag-1: 53; D2 antagonist: inactive; D2 PAM-1: inactive; D2 ag-2: inactive; D2 PAM-2: inactive; D3 arrestin ag: inactive; D2 ag-3: inactive

What do the screens show for `COc1ccccc1NC(=O)CN1C(=O)COc2ccc(S(=O)(=O)N3CCC(C)CC3)cc21`?
D2 ag-1: inactive; D2 antagonist: inactive; D2 PAM-1: inactive; D2 ag-2: inactive; D2 PAM-2: inactive

What do the screens show for `Cc1ccc(NC(=O)CN2C(=O)c3cccnc3Sc3ccccc32)cc1C`?
D2 ag-1: inactive; D2 PAM-1: inactive

Results for Cc1sc2nc(CSCC(=O)N(C)CC(=O)Nc3ccc(F)cc3)[nH]c(=O)c2c1C ?
D2 ag-1: inactive; D2 antagonist: inactive; D2 PAM-1: inactive; D2 ag-2: inactive; D2 PAM-2: inactive

What do the screens show for `C[C@H](CO)N1C[C@H](C)[C@@H](CN(C)Cc2ccncc2)Oc2c(NS(=O)(=O)c3cn(C)cn3)cccc2C1=O`?
D2 ag-2: inactive; D2 PAM-2: inactive
